This is one part of a sample in which hits are shown more often than they occur.
RmlCD inh mix – inhibitors of RmlC and RmlD coupled enzymes; 110,000 tested, 0.39% active; RmlC/RmlD coupled enzyme inhibition, 384-well mixture HTS; AID 1532; inhibition, % at 5.5 µM; in the data active = inhibition above about 30%, passing the limit was not always enough; inconclusive = no clear call, values can overlap the other calls
HIV RNase H inh-1 – blocks HIV-1 RNase H cleavage of RNA/DNA duplex. AID 565. inhibition, % at 10 µM. RT-RNase H RNA/DNA duplex cleavage, fluorescence. 65,000 tested, 1.9% active; in the data active = inhibition above about 50%
HIV RNase H inh-2 – confirmation of HIV-1 reverse transcriptase RNase H inhibitors | Recombinant RT RNase H, fluorescent RNA/DNA duplex cleavage | inhibition, % at 10 µM | AID 651 | 1,000 tested, 39% active | shares compounds with HIV RNase H inh-1; in the data active = inhibition above about 48%; inconclusive = no clear call, values can overlap the other calls
The depositor's hits bear a star; ? = inconclusive; . = no result shown.

SMILES	RmlCD inh mix	HIV RNase H inh-1	HIV RNase H inh-2
CNC(=O)c1c(N)sc2c1CCCCC2	10	84*	?
CC(C)=CC(O)C/C(C)=C/COc1ccc2ccc(=O)oc2c1 (centres undefined)	6	.	.
CC(C)CCNC(=O)Cn1c(NCCC(C)C)nc2c1c(=O)n(C)c(=O)n2C	-7	9	.
COc1ccc(-c2csc(NC(C)c3nc4cc(Cl)c(Cl)cc4n3CCCO)n2)cc1 (centres undefined)	-11	.	.
Nc1c(C(=O)Nc2ccc(F)cc2)sc2nc(-c3ccco3)ccc12	14	89*	40
CNC(=O)CN1C(=O)c2cccc3cccc1c23	-11	.	.
Cc1cccc(C(=O)N2CCN(c3ccc(C(F)(F)F)cn3)CC2)c1C	10	.	.
COC(=O)CN1C(=O)C(O)(CC(=O)c2ccc(C)cc2)c2ccccc21 (centres undefined)	-19	54*	-1
COc1ccc(C2/C=C\CN(Cc3ccco3)CC(=O)N2Cc2ccc(F)cc2)cc1 (centres undefined)	0	.	.
O=C(NCCCc1ccccc1)c1cnc2n(c1=O)CCS2	14	72*	32
COc1ccc(N2CSC3=C(C#N)C(c4cc(OC)ccc4OC)CC(=O)N3C2)c(OC)c1 (centres undefined)	6	86*	67*
COc1ccc(N2CSC3=C(C#N)C(c4cccs4)CC(=O)N3C2)cc1 (centres undefined)	34	68*	?
Cc1cccc(N2CCN(C(=O)Cn3sc4nc(C)cc(C)c4c3=O)CC2C)c1 (centres undefined)	-3	93*	56*
COC(=O)c1cccc(N2C(=O)C(Cl)=C(N3CCOCC3)C2=O)c1	6	83*	62*
CC(C)Nc1ccc(C(CC(N)=O)NC(=O)Cc2ccc(Br)cc2)cc1[N+](=O)[O-] (centres undefined)	-5	.	.
S=C(c1ccc(N2CCCC2)cc1)N1CCCCC1	8	6	.
COc1ccccc1Oc1c(C)oc2c(CN3CCN(CCO)CC3)c(O)ccc2c1=O	.	-2	.
COc1cc(NS(=O)(=O)c2ccc(NC(=O)CSC3=NCCS3)cc2)nc(OC)n1	.	54*	45
CCn1cc(C(=O)OCC(=O)Nc2ccc(S(=O)(=O)N3CCCC3)cc2)c(=O)c2ccc(C)nc21	-16	-2	.
N=C1C(c2nc3ccccc3c(=O)[nH]2)=C(O)CN1CCO	3	-5	.
COc1ccccc1CNC(=O)C1CC2Cn3c(nc4cc(Cl)c(Cl)cc43)C2N1C (centres undefined)	6	.	.
O=C1N2c3ccccc3CCc3cccc(c32)C1(O)C(F)(F)F (centres undefined)	-12	-72	.
CCOC(=O)c1cc(-c2ccc(C)cc2)n(CC(=O)NCc2ccco2)c1C	-9	58*	31
CSc1ccc(C2C(C#N)=C(N)Oc3c2ccc(=O)c2c(C)oc(C)c32)cc1 (centres undefined)	3	61*	67*
Nc1ncc2c(n1)CC(c1ccco1)CC2=O (centres undefined)	-4	3	.
SMILES	RmlCD inh mix	HIV RNase H inh-1	HIV RNase H inh-2
COCc1cc(C)nc2sc(C(=O)OC)c(N)c12	108	-29	.
COc1cccc(C2NC(=O)NC(O)(C(F)(F)F)C2C(=O)c2cccnc2)c1OC (centres undefined)	11	-3	.
CCCc1cc(C(=O)Nc2sc(C(C)=O)c(C)c2C(=O)OCC)no1	-10	68*	?
COC(C/C=C/C(=O)[C@H](C)OCc1ccccc1)OC	-4	.	.
CCn1cc(C(=O)NCc2ccco2)c(=O)c2cc(S(=O)(=O)N3CCc4ccccc4C3)ccc21	0	65*	63*
C=CCn1c(SCC(=O)NCc2ccco2)nc2sc3c(c2c1=O)CCCC3	-13	.	.
Cc1ccc(CNC(=O)c2ccc(NC(=O)CCS(=O)(=O)c3cccs3)cc2)cc1	-11	.	.
C/C(=N\O)C(=O)NCCN1CCCCC1	4	-1	.
COc1cc(C2c3c(oc4ccc(Cl)cc4c3=O)C(=O)N2Cc2ccco2)cc(OC)c1OC (centres undefined)	.	29	.
Cc1cc(NC(=O)Cc2cccs2)no1	.	74*	37
Cc1ccc(C2NC(=O)c3c(sc4c3CCN(C)C4)N2)o1 (centres undefined)	-6	0	.
CCOC(=O)c1ccc2c(c1)NC(=O)C(N1CCN(c3ccc(OC)cc3)CC1)S2 (centres undefined)	7	85*	-5
Cc1cc(OCC(=O)NCCCN2CCOCC2)cc(C)c1Cl	4	3	.
Cc1sc2nc(SCC(=O)NCCOCCO)n(C)c(=O)c2c1C	6	-16	.
Cc1ccc(C)c(N2CCN(C(=O)Cn3c(=O)[nH]c4ccsc4c3=O)CC2)c1	1	.	.
COCCn1c(-c2cc(OC)c(OC)c(OC)c2)nc2oc3ccccc3c(=O)c2c1=O	-7	-4	.
Cc1ccccc1NC(=O)c1c(O)c2cccc3c2n(c1=O)CCC3	.	1	.
N#Cc1c(C(F)(F)F)cc(-c2ccc(Cl)cc2)[nH]c1=O	10	.	.
OCCN1CCN(C(c2cccs2)c2ccc3cccnc3c2O)CC1 (centres undefined)	-9	72*	9
Cc1ccccc1NC(=O)C1CCCN1C(=O)NC1CCCCC1 (centres undefined)	-3	-7	.
CC1(c2nnc(-c3cccc(Cl)c3)o2)CC(c2ccccc2)=NO1 (centres undefined)	-11	.	.
Cc1ccc(NC(=O)c2ccc3c(c2)N(CC(=O)N2CCCCC2)C(=O)C(C)(C)O3)cc1	-14	-11	.
O=C(NCc1ccco1)c1csc2c1CCCCC2	-10	-7	.
Cc1cc(C)c2c(=O)n(CC(=O)NCCCN3CCOCC3)sc2n1	16	90*	77*
CCn1c(-c2ccc(C(C)(C)C)cc2)n[nH]c1=S	0	64*	9
SMILES	RmlCD inh mix	HIV RNase H inh-1	HIV RNase H inh-2
Nc1c(C(=O)Nc2ccc(Br)cc2)sc2nc(-c3ccco3)ccc12	-37	.	.
O=C1C=C(c2ccccc2)OC(=O)C1C(=O)c1ccccc1 (centres undefined)	-10	.	.
O=C(N/N=C\c1ccccn1)C1COc2cc3ccccc3cc2O1 (centres undefined)	-19	.	.
Cc1nnc(SC2CC(=O)N(c3ccccc3)C2=O)s1 (centres undefined)	-13	.	.
CCn1c(N)c(C(=O)NCc2cccnc2)sc1=S	.	-14	.
CCOC(=O)C(CC)(CC)/C(C)=N/NC(=O)CC#N	-13	.	.
NC(=O)[C@@H]1CCOc2c(I)cc([N+](=O)[O-])cc2C(=O)N[C@@H](CO)C(=O)NCC(=O)N1	17	.	.
NC(=O)c1cc(Cc2ccccc2)sc1NC(=O)c1ccco1	-3	89*	31
Nc1nnc(CCC2CCCCC2)s1	-9	-21	.
CCCN(CCC)S(=O)(=O)c1ccc(C(=O)Nc2nnc(-c3cccc(OC)c3)o2)cc1	.	68*	89*
O=C(CCN1C(=O)c2ccccc2C1=O)N1CCC(c2ccccc2)C1 (centres undefined)	-5	-16	.
COc1cccc(C(=O)Nc2ccc(NC(=O)C(C)(C)C)cn2)c1	-2	-3	.
O=C(CSc1nc2ccccc2c2nc3ccccc3n12)NCc1ccco1	2	84*	64*
C=C1CCN([C@@H](C)C(=O)NCCCCCC)S(=O)(=O)c2ccccc21	-6	.	.
COc1ccc(C2SCC(=O)N2c2c(C)n(C)n(-c3ccccc3)c2=O)cc1OC (centres undefined)	3	.	.
Cc1ccc(-n2nc(C)c3c2NC(=O)CSC3c2ccc3c(c2)OCO3)cc1 (centres undefined)	-6	60*	64*
COc1ccc(-c2nnc(NC(=O)C3CCCO3)s2)cc1 (centres undefined)	-8	.	.
CCCCCCNC(=O)c1c(N)n(/N=C/c2ccco2)c2nc3ccccc3nc12	.	71*	88*
O=S(=O)(c1ccccc1)c1nc(-c2cccs2)oc1NCC1CCCO1 (centres undefined)	-16	-39	.
CCOC(=O)c1c(-c2cccs2)csc1NC(=O)c1ccco1	22	28	.
CC(Sc1nnc2c(n1)C1(C)CCC2C1(C)C)C(=O)Nc1ccccc1 (centres undefined)	4	.	.
CC(=O)c1coc2ccc(OCC(=O)O)cc12	-5	-2	.

High-throughput results from PubChem.
